Test results as given in PubChem BioAssay (NCI).
This is part of a sample that, as a whole, favours compounds with a hit. Of some 83,000 tested, about 20% had one in any assay.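 Treatment: one concentration, 48 hours, 96-well format. Scoring: percent growth, with anything below 10 considered active.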 Unmarked numbers belong to inactive results. Activity calls are given as the source filed them.

Key:
Test in all cases: NCI-60 one-dose screen, 48 h (100 = growth as untreated, 0 = no growth, -100 = all killed)
Details in all cases: 10 µM unless noted
SR leukemia = tested on: SR leukemia
OVCAR-5 ovarian = tested on: OVCAR-5 ovarian
OVCAR-4 ovarian = tested on: OVCAR-4 ovarian
IGROV1 ovarian = tested on: IGROV1 ovarian
OVCAR-3 ovarian = tested on: OVCAR-3 ovarian
HS 578T breast = tested on: HS 578T breast
NCI/ADR-RES ovarian = tested on: NCI/ADR-RES ovarian
OVCAR-8 ovarian = tested on: OVCAR-8 ovarian
RPMI-8226 leukemia = tested on: RPMI-8226 leukemia
SK-OV-3 ovarian = tested on: SK-OV-3 ovarian

Row | Compound | growth (SR leukemia) | growth (OVCAR-5 ovarian) | growth (OVCAR-4 ovarian) | growth (IGROV1 ovarian) | growth (OVCAR-3 ovarian) | growth (HS 578T breast) | growth (NCI/ADR-RES ovarian) | growth (OVCAR-8 ovarian) | growth (RPMI-8226 leukemia) | growth (SK-OV-3 ovarian)
1 | N=C(N)c1ccc(-c2ccc(-c3ccc(Cl)cc3Cl)o2)cc1 | 2.97% (active) | 16% | -38.1% (active) | -76.6% (active) | -40.2% (active) | 29.7% | -46.8% (active) |  |  | 
2 | N=C(N)c1ccc(-c2ccc(-c3ccc(Cl)cn3)s2)cc1 | 6.63% (active) | 52.2% | 40% | 14.4% | 4.7% (active) | 63.2% | 62.4% | 38% |  | 
3 | Cl.Fc1c[c-]c(-c2ccccn2)c(F)c1.[Pt].c1ccc(P(c2ccccc2)C([PH+](c2ccccc2)c2ccccc2)[PH+](c2ccccc2)c2ccccc2)cc1 | 23.3% | 22% | 17.2% | 19.1% | 11% | 12% | 84.2% | 16.3% |  | 
4 | C=C1c2c(C)nn(-c3ccc(NC(C)=O)cc3)c2N(C)C23CC1C1(C)c4c(C)nn(-c5ccc(NC(C)=O)cc5)c4N(C)C(C)(CC12)C3 (stereo not given) |  | 78.1% | 35% | 64.8% | 34.3% | 62.6% | 43.4% | 40.8% | -50.5% (active) | 48.5%
5 | Cc1cc(N2CCCCC2)nc(N(CCNc2ccnc3cc(Cl)ccc23)Cc2ccccn2)n1 |  | 68.2% | 41.6% | 31% | 56.8% | 53.5% | 50.4% | 52.8% | -14.7% (active) | 60.5%
6 | Cn1c(NCCc2ccc(O)c(O)c2)nc2c1c(=O)n(Cc1ccc(Cl)cc1)c(=O)n2C |  | 94.9% | 59.8% | 61.9% | 62.6% | 77% | 88.5% | 87.6% | 37.9% | 82.3%
7 | O=S(=O)(NCCNc1cc(-c2c(-c3cccc(O)c3)nc3sccn23)ccn1)c1ccc(Br)cc1 |  | 109% | 43.1% | 47.4% | 60.3% | 59.1% | 80.4% | 47.5% | 38.1% | 73.7%
8 | CCOc1cc(C2C(Cl)C(=O)N2n2cnnc2)ccc1O (stereo not given) |  | 106% | 98.2% | 104% | 96.4% | 88.7% | 100% | 95.5% | 103% | 82.4%
9 | Cc1ccc(S(=O)(=O)Nc2sccc2-c2nc(-c3ccccc3)no2)cc1 |  | 85.8% | 95.1% | 87.9% | 92.2% | 97% | 99.2% | 89.4% | 84.2% | 89.1%
10 | O=C1C=CC(=Nc2cc(Br)c(O)c(Br)c2)C=C1 |  | 94.7% | 50.1% | 72.1% | 32% | 83.8% | 63.9% | 66.7% | -18.9% (active) | 117%
11 | CCN1CCN(c2ccc(Nc3cc(-c4cccnc4Nc4c(Cl)c(OC)cc(OC)c4Cl)ncn3)cc2)CC1 |  | 92.4% | 48.8% | 57.4% | 88.9% | 51.8% | 75.8% | 69.2% | 64.1% | 72.7%
12 | CCN(CC)N=Nc1nn(C(=O)Nc2ccc(Cc3ccccc3)cc2)c2ccc(Cl)cc12 |  | 87.7% | 75.7% | 88% | 87.6% | 91.5% | 82.1% | 69.3% | 57.1% | 92.2%
13 | C[C@H]1[C@H]2C3=CC[C@@H]4[C@@]5(C)C/C(=C/c6ccncc6)C(=O)C(C)(C)[C@@H]5CC[C@@]4(C)[C@]3(C)CC[C@@]2(C(=O)N2CCN(C)CC2)CC[C@@H]1C |  | 86.7% | 73.6% | 84% | 76.3% | 70% | 80.6% | 76.7% | 50.2% | 82.9%
14 | CC1(C)C(=O)/C(=C\c2cccnc2)C[C@]2(C)[C@H]3CC=C4[C@@H]5C[C@@](C)(C(=O)O)CC[C@]5(C)CC[C@@]4(C)[C@]3(C)CC[C@@H]12 |  | 107% | 90.6% | 103% | 98.3% | 99.2% | 102% | 89.7% | 71.5% | 94.9%
15 | Oc1ccccc1-c1nc2ccccn2c1NCCN1CCOCC1 |  | 91.6% | 92.2% | 103% | 97.3% | 89.5% | 104% | 100% | 93.2% | 76.5%
16 | CC[C@@H](C[C@H](CCO)c1ccccc1)c1cc2ccccc2o1 |  | 96.7% | 85.3% | 97.8% | 95.7% | 93% |  | 91% | 90.8% | 93.9%
17 | NC(=O)CC1(O)C=C(Br)C(=O)C(Br)=C1 |  | 70.2% | 34.7% | 82.2% | -9.94% (active) |  |  | 95.9% | -31.3% (active) | 99.1%
18 | COC1=CC(c2ccc[nH]2)=N/C1=C\c1[nH]c(C)c(C(=O)OCCn2cc(CCC[C@@H]3Cc4cc(O)ccc4C4CC[C@]5(C)[C@@H](O)CC[C@H]5C43)nn2)c1C (stereo not given in full) | 23.8% | 88.9% |  | 95.7% | 85.5% | 65.1% | 83.2% |  |  | 92.4%
19 | CS(=O)(=O)c1ccc(-c2nc3cc(Cl)ccc3n2CC(=O)N/N=C/c2ccc(Cl)cc2)cc1 |  | 77.4% | 60.1% | 55.6% | 46.5% | 19.2% | 92.8% | 43.6% | -17.2% (active) | 65.8%
20 | O=C1Nc2ccccc2/C1=N/N=C/c1ccsc1 | 88.6% | 115% | 90.4% | 101% | 103% | 94.4% | 110% |  |  | 
21 | CCCCOc1ccc(NC(=O)n2nc(N=NN(C)C)c3ccc(Cl)cc32)cc1 |  | 103% | 96.6% | 82.8% | 104% | 93.6% | 98.3% | 105% | 92.7% | 86%
22 | C=C1C(=O)O[C@H]2[C@H]1CC/C(COC(=O)/C=C/C(=O)NCc1ccc(Cn3c(=O)sn(-c4ccccc4)c3=O)cc1)=C\CC[C@@]1(C)O[C@@H]21 |  | 35.4% | 25.7% | -25.5% (active) | -77.5% (active) | 77.8% |  | -0.571% (active) | -32.6% (active) | 75.8%
23 | O=C(C[C@@]1(O)C(=O)Nc2c(Cl)ccc(Cl)c21)c1ccc(C2CC2)cc1 |  | 33.4% | 54.3% | 22.9% | -11.9% (active) | 7.19% (active) | 5.4% (active) | 29.7% | 23.4% | 38.6%
24 | CCCc1nc2ccccn2c1Nc1ccc(C(=O)NO)cc1 |  | 93.7% | 91.1% | 111% | 99.1% | 94.6% | 84.6% | 78% | 76.3% | 80.9%
25 | CN(CCCCCCCCNc1ccnc2ccccc12)Cc1ccc(-c2ccc(-c3ccc(C#N)cc3)s2)cc1 |  | -40.6% (active) | -57.9% (active) | -86.4% (active) | -79.1% (active) | -36.6% (active) | -68.3% (active) | -52.5% (active) | -44.4% (active) | -72.6% (active)
26 | C=CC(=O)Nc1cccc(C)c1Nc1cc(-c2cccnc2Cc2c(C)c(OC)cc(OC)c2C)ncn1 |  | 57.5% | 41.9% | 42.6% | 0.807% (active) | 29.6% | 35.3% | 3.17% (active) | -24.1% (active) | 28.7%
27 | CN(C)c1ccc(/C=N/NC(=O)COc2cc(=O)n(C)c3ccccc23)cc1 |  | 94.2% | 113% | 87% | 112% | 120% | 108% | 103% | 107% | 112%
28 | C=C(C)[C@@H]1CC[C@]2(CNCCO)CC[C@]3(C)[C@H](CC[C@@H]4[C@@]5(C)CCC(N)[C@@](C)(CO)[C@@H]5CC[C@]43C)[C@@H]12 (stereo not given in full) |  | 63.8% | 46.2% | 61.6% | -43.4% (active) | 60.9% | 83% | 10.7% | -45.1% (active) | 75%
